ChEMBL document CHEMBL3988442, “University of Dundee, Small-Polar-MMV Screening Library” (2021)
Among all 67,000 compounds or so, about 300 (0.45%) showed an effect of 50% or more. For the sample, strong results were picked, then their nearest neighbours and some compounds at random.

Each compound was assayed against Polyketide synthase Pks13 (Mycobacterium tuberculosis (strain ATCC 25618 / H37Rv)) (UniProt I6X8D2) (assay: Mycobacterium tuberculosis Polyketide synthase 13 Thioesterase (PKS13)). Details: 30 µM.
Sequence of Polyketide synthase Pks13 (Mycobacterium tuberculosis (strain ATCC 25618 / H37Rv)) (I6X8D2 whole entry): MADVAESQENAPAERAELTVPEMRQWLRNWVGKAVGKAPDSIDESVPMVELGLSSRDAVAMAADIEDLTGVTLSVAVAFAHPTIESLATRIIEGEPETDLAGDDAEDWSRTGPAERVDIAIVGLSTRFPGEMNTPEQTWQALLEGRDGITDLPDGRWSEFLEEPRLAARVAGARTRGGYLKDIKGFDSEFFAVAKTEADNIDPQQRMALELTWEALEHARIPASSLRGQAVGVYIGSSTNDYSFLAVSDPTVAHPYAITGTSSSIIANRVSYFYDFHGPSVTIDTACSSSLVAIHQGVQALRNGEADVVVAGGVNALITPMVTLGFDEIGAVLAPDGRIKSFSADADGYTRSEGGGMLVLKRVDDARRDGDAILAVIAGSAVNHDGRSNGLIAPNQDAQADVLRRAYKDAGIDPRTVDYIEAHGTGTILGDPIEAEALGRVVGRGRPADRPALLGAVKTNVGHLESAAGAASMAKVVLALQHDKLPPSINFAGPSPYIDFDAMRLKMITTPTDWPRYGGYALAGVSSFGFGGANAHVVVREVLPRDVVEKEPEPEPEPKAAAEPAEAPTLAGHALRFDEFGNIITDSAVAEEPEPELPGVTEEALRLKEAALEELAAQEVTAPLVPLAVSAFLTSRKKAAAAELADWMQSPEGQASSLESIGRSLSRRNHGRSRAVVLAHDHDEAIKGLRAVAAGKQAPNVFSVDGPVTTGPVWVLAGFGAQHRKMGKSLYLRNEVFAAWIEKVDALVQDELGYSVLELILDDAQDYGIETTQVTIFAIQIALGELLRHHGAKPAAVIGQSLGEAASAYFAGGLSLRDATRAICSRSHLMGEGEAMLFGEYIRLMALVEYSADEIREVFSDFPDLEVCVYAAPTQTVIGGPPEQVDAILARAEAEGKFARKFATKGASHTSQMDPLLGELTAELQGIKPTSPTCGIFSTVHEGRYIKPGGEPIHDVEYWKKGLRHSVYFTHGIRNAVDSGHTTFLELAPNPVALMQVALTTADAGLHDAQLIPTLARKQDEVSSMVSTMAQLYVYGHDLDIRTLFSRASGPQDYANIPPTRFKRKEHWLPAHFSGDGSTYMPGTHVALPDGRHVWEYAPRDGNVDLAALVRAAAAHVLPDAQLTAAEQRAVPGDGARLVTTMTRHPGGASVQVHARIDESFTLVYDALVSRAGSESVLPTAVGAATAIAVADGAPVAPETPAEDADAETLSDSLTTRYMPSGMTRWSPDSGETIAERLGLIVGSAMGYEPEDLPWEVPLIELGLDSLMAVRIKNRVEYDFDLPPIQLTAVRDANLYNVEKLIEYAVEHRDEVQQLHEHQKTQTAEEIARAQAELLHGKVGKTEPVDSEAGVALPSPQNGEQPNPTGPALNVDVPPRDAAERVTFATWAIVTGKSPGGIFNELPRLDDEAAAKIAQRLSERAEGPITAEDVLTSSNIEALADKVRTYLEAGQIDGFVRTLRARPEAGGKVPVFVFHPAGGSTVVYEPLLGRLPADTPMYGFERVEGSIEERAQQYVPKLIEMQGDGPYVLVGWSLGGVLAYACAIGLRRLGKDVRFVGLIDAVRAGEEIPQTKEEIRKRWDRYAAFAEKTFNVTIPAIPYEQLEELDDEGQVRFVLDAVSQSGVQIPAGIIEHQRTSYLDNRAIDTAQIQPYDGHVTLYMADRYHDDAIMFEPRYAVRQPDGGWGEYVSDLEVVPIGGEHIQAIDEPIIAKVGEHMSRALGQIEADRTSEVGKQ
Format: functional
Set-up: scale not given: in the data most compounds retested in dose-response had high values
`CC1=CC[C@@H]2CN(C(=O)c3ccc(-c4cc[nH]n4)cc3)C[C@@H]2C1` gave a Percent Effect of -21.5%. With `Cc1ccc(-c2ncc(C(=O)NCCNC(=O)C(C)C)s2)c(C)c1` the Percent Effect was 1.54%. `CS(=O)(=O)NCc1cc(-c2cc(F)cc(F)c2)nc(N2CCOCC2)n1` gave a Percent Effect of 22.5%. For `CCN(CC)c1nc2sc(C(=O)NC(C)(C)C(=O)OC)cc2s1`, the Percent Effect was 39.6%. `Cc1cc2nc(SCC(=O)N3CCCC3)n(C)c(=O)c2[nH]1` showed a Percent Effect of -2.84%. `COc1ccc(-c2ccnc3nc(N4CCCC4)[nH]c(=O)c23)cc1OC` gave a Percent Effect of -15.2%. `CC(C)c1n[nH]c(C(=O)Nc2ccccn2)c1Br` was tested, and the Percent Effect was -9.25%. Work on `CCCn1ncc(C(=O)N2CCCC(OCc3ccccn3)C2)c1C` (centres undefined) yielded a Percent Effect of -15.6%. `Cn1nccc1CCC(=O)N1CCOC(c2cnccn2)C1` (centres undefined) gave a Percent Effect of 4.28%. For `O=C1CC(NCc2cnc(-c3cccs3)nc2)CN1c1ccccc1` (centres undefined), the Percent Effect was -18.1%. Compound `CCOC(=O)[C@@H]1[C@@H](c2ccccc2)CN2CCN(C(=O)N(C)C)C[C@H]12` has a Percent Effect of -2.04%. Compound `c1ccc2oc(CCCN3CCCCC3Cn3cncn3)nc2c1` (centres undefined) has a Percent Effect of 58.4%. In the case of `COCCN1C(=O)C[C@H]2[C@H]1CCN2Cc1cccc(C#N)c1`, the Percent Effect is reported as -24.2%. `CCOc1c(Cl)cc(/C=C/c2ncc(C(=O)O)s2)cc1OC` showed a Percent Effect of 23.8%. Compound `CC(C)(C)Nc1nc(-c2cccnc2)c(-c2ccnc(NCCO)n2)s1` has a Percent Effect of 121%. With `Cn1ccc(C(=O)NCc2cccc(N3CCCCC3=O)c2)cc1=O` the Percent Effect was 14.5%. With `COCCNC(=O)c1nc(-c2cn(C)cn2)n2ccccc12` the Percent Effect was 21.3%. For `CCCN1CCN(C(=O)c2ccc3ccccc3n2)[C@H]2CS(=O)(=O)C[C@H]21`, the Percent Effect was 11.6%. `COC(=O)c1sc2cccc(F)c2c1CNC(=O)C1CCCO1` (centres undefined) gave a Percent Effect of 1.86%. Work on `Cc1cc(CNC(=O)c2ccno2)c(C)o1` yielded a Percent Effect of -13.1%. `CCc1[nH]c2c(CNc3nc(C)cc(NC)n3)cc(C)cc2c1C` was tested, and the Percent Effect was 146%. `CN(C)C(=O)CO[C@@H]1CC[C@H]2[C@H]1OCCN2c1ncc(F)cn1` gave a Percent Effect of -1.97%. In the case of `COCCN(C)CC(=O)N1C[C@H]2CC[C@@H]1CN(C(=O)c1ccncc1)C2`, the Percent Effect is reported as -9.17%. `COc1cccc(N2CCN(C(=O)C(O)c3ccccc3Cl)CC2=O)c1` (centres undefined) showed a Percent Effect of 55.5%. `Cc1ccoc1-c1nnc(CN2CCOC(Cn3cccn3)C2)o1` (centres undefined) showed a Percent Effect of -3.25%. For `Cc1cccc(CN2CCN(C(=O)N(C)C)[C@@H]3CS(=O)(=O)C[C@@H]32)n1`, the Percent Effect was -6.96%. `Cc1ccnc(OC[C@@]23CCO[C@@H]2CCN(S(C)(=O)=O)C3)n1` showed a Percent Effect of -29.2%. `O=C(N[C@@H]1CN(Cc2ccccc2)C[C@@H]2CCCO[C@@H]21)C1CC1` showed a Percent Effect of -12.9%. With `O=C(NC1CCC1)[C@H]1C[C@@H]2CN(C(=O)Nc3ccc(F)cc3)C[C@H]1O2` the Percent Effect was 5.75%. `CC(C)CNC(=O)N1CC[C@@H]2CN(Cc3cccnc3)S(=O)(=O)[C@@H]2CC1` showed a Percent Effect of -16.3%. `O=C(c1ccc(-n2cncn2)cc1)N1CCN(c2cnccn2)CC1` gave a Percent Effect of -11.1%. `CCOc1cccc(NS(=O)(=O)c2cc(C(=O)O)cs2)c1` was tested, and the Percent Effect was 0.586%. In the case of `CC[C@H](C)[C@H](N)C(=O)Nc1nc(-c2cnc(N3CCOCC3)nc2)cs1`, the Percent Effect is reported as 36.7%. `CNC(=O)c1cc2c(nc1NCC1CC1)CCN(CC1CC1)CC2` gave a Percent Effect of 42.7%. `NC(=O)c1cc(-c2cccc(C(=O)O)c2)cs1` gave a Percent Effect of -10.7%. In the case of `CCC(CNC(=O)COC)Oc1cccc(F)c1` (centres undefined), the Percent Effect is reported as 60.4%. Work on `O=C(c1ccnnc1)N1C[C@H](Oc2cccnc2)[C@H]2OCCC[C@H]21` yielded a Percent Effect of -7.04%. Compound `CC(C)c1nc(CN2CCc3onc(-c4cccc(F)c4)c3C2)no1` has a Percent Effect of 91.2%. Compound `c1coc(CN2C[C@@H]3CCCO[C@@H]3[C@H](N3CCCC3)C2)c1` has a Percent Effect of -16.1%. Compound `CN(C)C[C@H]1OC[C@@H]2CCN(C(=O)c3ccc[nH]3)C[C@@H]21` has a Percent Effect of 11.4%. For `Cc1ccc(CN2CC[C@@]3(O)CCN(S(=O)(=O)N(C)C)C[C@H]3C2)cc1C`, the Percent Effect was -28.6%. `CCc1n[nH]c(SCC(=O)N2C[C@@H]3CC[C@H](C2)N(CC=C(C)C)C3)n1` showed a Percent Effect of 4.76%. For `Cn1cc(NC(=O)c2ccccn2)cc(Cl)c1=O`, the Percent Effect was -33.4%. With `NC(=O)CSc1nccc(-c2ccc3c(c2)OCO3)n1` the Percent Effect was 59.5%. Compound `CNc1ncc(CN(C)C(=O)c2cccc(Cn3cccn3)c2)cn1` has a Percent Effect of 118%. With `CCS(=O)(=O)NC[C@]12COC[C@H]1CN(Cc1cc(C)on1)C2` the Percent Effect was -29.9%. `COc1cnc(N2CC(N3CCOCC3)C2)nc1-c1ccnn1C` was tested, and the Percent Effect was 54.8%. Compound `CCOC(=O)[C@@H]1[C@@H](c2ccccc2)CN2CCN(C(=O)C3CC3)C[C@H]12` has a Percent Effect of -34.9%. In the case of `Cc1cc(-c2cnn(CCNC(=O)C3CC3)c2C2CC2)on1`, the Percent Effect is reported as -12%. In the case of `CN(C)CCO[C@H]1CN(C(=O)c2cscn2)[C@@H]2COC[C@H]12`, the Percent Effect is reported as 4.36%. `CCc1nc(C)c(C(=O)N2C[C@H]3CC[C@@H]2CN(S(=O)(=O)N(C)C)C3)s1` gave a Percent Effect of -18.5%. With `Cc1cc(C)n(-c2cncc(NCCNC(=O)c3cccnc3)n2)n1` the Percent Effect was 2.44%. For `Cc1ccccc1S(=O)(=O)N[C@@H]1CC[C@@H](N2CCNC(=O)C2)[C@@H]1O`, the Percent Effect was 53%. `CCn1c(SCC(=O)N2CCOCC2)nc2cc(C)[nH]c2c1=O` showed a Percent Effect of 11.1%. For `COCCCC1CCN([C@@H]2c3ccccc3C3(CCNCC3)[C@H]2O)CC1`, the Percent Effect was -6.55%. In the case of `Fc1ccc(CN2CCO[C@H]3[C@H](OCCN4CCCC4)CC[C@@H]32)cc1`, the Percent Effect is reported as -7.44%. In the case of `O=C(c1cc2c([nH]c1=O)CCC2)N1CCCC1c1ccc(F)cc1` (centres undefined), the Percent Effect is reported as -4.09%. `Cc1cc(S(=O)(=O)Nc2cccc(OC(F)F)c2)sc1C(=O)O` was tested, and the Percent Effect was 72.8%. For `O=C(O)c1cn(-c2ccccn2)c(=O)c2ccccc12`, the Percent Effect was 57%. Work on `CCOc1cc(/C=C/c2ncc(C(=O)O)s2)cc(Br)c1OC` yielded a Percent Effect of 17.1%. Compound `CN(C)CC(=O)N1Cc2nc(C(=O)NCc3ccccc3)oc2C1` has a Percent Effect of 72.3%. Compound `COCCc1noc(-c2cn(Cc3ccc(OC)cc3)nn2)n1` has a Percent Effect of -2.84%. Work on `CN1CCCN(c2nccc(-c3c[nH]c4ccc(Br)cc34)n2)CC1` yielded a Percent Effect of -2.62%. `CCOc1c(Cl)cccc1NS(=O)(=O)c1cc(C)c(C(=O)O)s1` was tested, and the Percent Effect was -18.8%. `CCOC(=O)N1CCc2ccccc2C12CCNCC2` was tested, and the Percent Effect was 5.43%. Compound `CCC[C@H]1CN(S(C)(=O)=O)C[C@@H]1NC(=O)Cc1ccc(OC)cc1` has a Percent Effect of -10.8%. `CN1CCCC[C@@H]2[C@H]1[C@@H](c1ccccc1)CCN2C(=O)c1ccncc1` gave a Percent Effect of 37.2%. `COC(=O)CNC(=O)c1sc(-c2ccc(Cl)s2)nc1C` was tested, and the Percent Effect was 51.9%. `Cc1ccc(C(=O)NC(C)CN2CCCC2=O)c(=O)[nH]1` (centres undefined) was tested, and the Percent Effect was -2.59%. With `COCCN1C[C@H]2CC[C@@H]1CN(CC(=O)Nc1ccn(C)n1)C2` the Percent Effect was -11.6%. With `N#Cc1cccc(N2CCC3(CC2)Nc2ccccc2NC3=O)n1` the Percent Effect was -22.8%. In the case of `COCCNC(=O)c1cn(C(C)(C)C)c2ncccc12`, the Percent Effect is reported as -9.36%. `Cc1cccc(CN2C[C@@H]3OCCN(c4cnccn4)[C@@H]3C2)n1` gave a Percent Effect of -4.22%. `O=C(Nc1cc(CSCCO)ccn1)c1ccc(Cl)o1` was tested, and the Percent Effect was 62%. `Fc1cccc(CN2C[C@@H]3COC[C@]3(COCc3ccncc3)C2)c1` gave a Percent Effect of 0.554%. `Fc1ccc(CN2CCO[C@H]3[C@H](OCC4CC4)CC[C@@H]32)cc1` showed a Percent Effect of -2.1%. For `O=C(c1ncccn1)N1C[C@H]2CCC[C@@]2(COCc2ccncc2)C1`, the Percent Effect was -14.6%. With `COCCNC(=O)[C@@]12CCO[C@@H]1CCN(Cc1cc(C)on1)C2` the Percent Effect was -12.3%. `CC(NC(=O)NCC(C)(C)C(N)=O)c1nc(-c2ccccc2)cs1` (centres undefined) showed a Percent Effect of 55.9%. `O=C1[C@H]2CN(c3ncccn3)C[C@H]2CN1CCN1CCCC1` gave a Percent Effect of -2.18%. Work on `CN1C(=O)[C@H]2CC[C@@H]1CN(C(=O)c1sccc1S(N)(=O)=O)C2` yielded a Percent Effect of -33.4%. In the case of `COCCN1C[C@H]2[C@@H](C1)N(C(=O)CCc1ccccc1)CC[C@H]2OC`, the Percent Effect is reported as -5.76%. `CCC(C)Nc1ccc(-c2nc(-c3cccc(OC)c3OC)no2)cn1` (centres undefined) was tested, and the Percent Effect was 69.5%. With `Cc1n[nH]c(C)c1CNc1ccc(-c2nc(C3CC3)no2)cn1` the Percent Effect was 3.88%. `CN(Cc1cncnc1)[C@@H]1CN(C(=O)C2CC2)[C@@H]2CCCO[C@H]12` was tested, and the Percent Effect was -10.1%. `CCCN1CCCC1c1nc(Cc2ccc(F)cc2)no1` (centres undefined) gave a Percent Effect of -12.9%. `CC(C)N1Cc2cccc(NCC(=O)N(C)C3CCCCC3)c2C1` was tested, and the Percent Effect was 81.9%. Compound `O=C(NCc1ccccc1)c1nnc2ccc(N3CCOCC3)cc2n1` has a Percent Effect of 50.8%. In the case of `CS(=O)(=O)NC[C@H]1OC[C@@H]2CN(Cc3cccnc3)CC[C@@H]21`, the Percent Effect is reported as 7.73%. `CCCOc1ccccc1CCCNc1ncnc2oc(C)nc12` gave a Percent Effect of 18%. Compound `CC(C)[C@H](NC(=O)c1cccc(CCC(C)(C)O)c1)C(N)=O` has a Percent Effect of 5.12%. For `O=C(C[C@H]1[C@H]2CN(C(=O)CO)C[C@@H]12)Nc1cccnc1`, the Percent Effect was -10.3%. `CO[C@@H]1CCC[C@@H](N(C)C(=O)c2cn3cc(C)ccc3n2)[C@H]1O` gave a Percent Effect of -3.51%. Compound `O=C(N[C@@H]1CN(c2ncccn2)C[C@@H]2CCCO[C@@H]21)c1cnccn1` has a Percent Effect of -18%. For `Cn1cccc1-c1cc(C(=O)NCCCc2csc(N)n2)[nH]n1`, the Percent Effect was 3.3%. With `O=C(CSc1ccccn1)N1C[C@H]2CC[C@@H]1CN(Cc1cscn1)C2` the Percent Effect was -9.36%. In the case of `Cc1cnc(N2CCN3C[C@H](OCc4ccccn4)C[C@H]3C2)nc1`, the Percent Effect is reported as -24.2%. `c1ccc(CCCN2CC[C@H](c3nnc(-c4cccnc4)o3)C2)cc1` showed a Percent Effect of -20%. In the case of `CCC1(C)Cc2ccccc2-c2nc(NCCO)nc(O)c21` (centres undefined), the Percent Effect is reported as 55.8%. `CN(C)C(=O)[C@H]1C[C@@H]2CCN(C3CCOCC3)C[C@H]2O1` gave a Percent Effect of -11.1%. Work on `Cc1ccsc1CN1CC[C@H]2OCC[C@@]2(C(=O)N2CCCO2)C1` yielded a Percent Effect of -17.7%. For `CN(C)C(=O)N1CCN(CCCc2ccccc2)[C@H]2CS(=O)(=O)C[C@H]21`, the Percent Effect was -15%. With `CCCS(=O)(=O)N1C[C@H]2C[C@H](C(=O)N3CCOCC3)[C@@H](C1)O2` the Percent Effect was -22.9%. `Cc1oc(-c2nc(C#N)c(NC3CC3)o2)cc1S(=O)(=O)N1CCCC1` showed a Percent Effect of -2.87%. Compound `Cc1cccc(OCc2ccc(C(=O)N3N=CCC3(O)C(F)(F)F)o2)c1` (centres undefined) has a Percent Effect of 45.3%. `CC(=O)N1CCC(NC(=O)c2cc(Cl)ccc2O)CC1` showed a Percent Effect of 95.8%. `O=C(C[C@@H]1COC[C@H]2CN(C(=O)c3cccnc3)C[C@@H]12)N1CCOCC1` gave a Percent Effect of -5.25%. `CC(O)CN1CCC(CNCc2ccc(C(N)=O)cc2)CC1` (centres undefined) showed a Percent Effect of -12.3%. `CCc1cccc2cc(CNCCCN3CCOCC3)c(=O)[nH]c12` was tested, and the Percent Effect was 16.5%.
